Experimental data taken from PubChem BioAssay AID623994 (NMMLSC, 2012).
Measured potencies and affinities stand elsewhere. The source made the active and inactive calls.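 How the source made its calls: active means compounds whose fitted concentration for half the maximal dye retention is below 100 µM; inactive means the rest.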

Biological target: Multidrug resistance protein CDR2 (Candida albicans (strain SC5314 / ATCC MYA-2876)) (UniProt P78595)
Test: CaCDR2 efflux pump inhibitors in yeast, dose response, S. cerevisiae AD1-8u, singleplex, Cherry Pick2 set (AID 623994)
Conditions: S. cerevisiae AD1-8u expressing CaCDR2, Nile Red efflux; series mostly up to 100 µM

Sequence of Multidrug resistance protein CDR2 (Candida albicans (strain SC5314 / ATCC MYA-2876)) (P78595 whole entry, looked up): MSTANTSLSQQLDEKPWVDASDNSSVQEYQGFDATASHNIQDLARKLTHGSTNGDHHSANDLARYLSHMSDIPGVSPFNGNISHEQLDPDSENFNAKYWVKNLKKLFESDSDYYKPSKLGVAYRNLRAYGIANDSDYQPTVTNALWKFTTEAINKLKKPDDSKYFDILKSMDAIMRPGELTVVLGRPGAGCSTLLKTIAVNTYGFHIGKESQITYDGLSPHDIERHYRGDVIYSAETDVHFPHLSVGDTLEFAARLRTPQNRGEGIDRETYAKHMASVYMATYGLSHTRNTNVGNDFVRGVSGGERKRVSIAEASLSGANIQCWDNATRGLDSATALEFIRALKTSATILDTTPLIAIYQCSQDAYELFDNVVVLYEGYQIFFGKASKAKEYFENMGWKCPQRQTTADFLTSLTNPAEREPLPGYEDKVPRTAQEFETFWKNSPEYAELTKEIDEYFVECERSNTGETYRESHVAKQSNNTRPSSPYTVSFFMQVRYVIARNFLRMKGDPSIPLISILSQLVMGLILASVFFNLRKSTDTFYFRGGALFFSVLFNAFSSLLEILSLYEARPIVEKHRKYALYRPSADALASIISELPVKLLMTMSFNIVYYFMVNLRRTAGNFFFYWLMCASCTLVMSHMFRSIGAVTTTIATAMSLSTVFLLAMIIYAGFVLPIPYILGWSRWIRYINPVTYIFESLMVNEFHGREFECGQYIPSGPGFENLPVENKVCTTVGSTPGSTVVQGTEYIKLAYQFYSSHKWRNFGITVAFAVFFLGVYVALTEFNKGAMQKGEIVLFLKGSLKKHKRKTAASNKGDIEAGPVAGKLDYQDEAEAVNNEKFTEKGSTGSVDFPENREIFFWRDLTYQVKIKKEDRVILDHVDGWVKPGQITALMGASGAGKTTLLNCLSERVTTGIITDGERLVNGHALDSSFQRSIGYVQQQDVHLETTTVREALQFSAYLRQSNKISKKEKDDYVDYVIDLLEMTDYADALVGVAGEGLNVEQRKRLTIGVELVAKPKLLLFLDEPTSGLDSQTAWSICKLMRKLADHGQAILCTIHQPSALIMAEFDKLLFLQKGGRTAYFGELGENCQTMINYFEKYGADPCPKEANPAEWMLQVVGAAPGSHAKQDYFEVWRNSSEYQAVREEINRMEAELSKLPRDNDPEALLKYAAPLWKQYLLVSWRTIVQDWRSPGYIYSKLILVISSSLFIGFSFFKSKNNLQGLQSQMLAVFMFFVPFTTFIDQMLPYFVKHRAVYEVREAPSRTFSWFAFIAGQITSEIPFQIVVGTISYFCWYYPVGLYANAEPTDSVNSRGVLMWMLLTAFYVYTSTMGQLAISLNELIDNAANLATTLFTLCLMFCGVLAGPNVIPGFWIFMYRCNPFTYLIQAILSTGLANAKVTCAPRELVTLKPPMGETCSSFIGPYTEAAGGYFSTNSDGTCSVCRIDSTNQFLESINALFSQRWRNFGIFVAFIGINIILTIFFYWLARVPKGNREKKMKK

outcome, inactive:
COc1ccc(C2CC(c3cccc(OC)c3)=NN2c2ccc(S(N)(=O)=O)cc2)cc1 (centres undefined)
C[C@@]12C(=O)Nc3ccc(Cl)cc3C(=O)N1[C@H]1c3cc(Cl)ccc3OC[C@@H]1[C@@H]2c1ccccc1
Cc1noc(C)c1C(=O)N1CCC2(CC1)Oc1ccc(F)cc1C(=O)C21CC(c2ccc(Cl)cc2)=NO1 (centres undefined)
O=C(NC1CCCc2c1cnn2-c1ccccc1F)c1ccccn1 (centres undefined)
O=C(C[n+]1cc(-c2ccc(F)cc2)n2c1CCC2)N1c2ccccc2Sc2ccccc21
O=C(c1ccoc1)N1CCC2(CC1)Oc1ccc(F)cc1C(=O)C21CC(c2ccc(Cl)cc2)=NO1 (centres undefined)
COc1ccc(O)c(C(=O)c2cnc3c(c2)CN(C)C(=O)N3)c1
COc1ccc(CNC(=O)C(C#N)c2nc3ccccc3nc2N2CCCC2)cc1 (centres undefined)
CCO[C@@H]1OC(C(=O)Nc2ccccc2)=C[C@H](c2ccccc2)[C@H]1CCCO
Cc1ccc(-c2c[n+](CC(=O)N3c4ccccc4Sc4ccccc43)c3n2CCC3)cc1
COc1ccc(C2CC(c3ccccc3C(F)(F)F)=NN2c2ccc(S(N)(=O)=O)cc2)cc1 (centres undefined)
O=C(Nc1ccccc1)C1=C[C@@H](c2ccc(C(F)(F)F)cc2)C[C@@H](OCCCCO)O1
COc1ncccc1C(=O)NC1CCCc2c1cnn2-c1cc(C)cc(C)c1 (centres undefined)
CC(C)C(=O)N1CCC2(CC1)Oc1ccc(F)cc1C(=O)C21CC(c2ccc(Cl)cc2)=NO1 (centres undefined)
Cc1ccc(O)c(C(=O)c2cnc3c(c2)CN(C)C(=O)N3)c1
NS(=O)(=O)c1ccc(N2N=C(c3ccccc3)CC2c2cccc(Br)c2)cc1 (centres undefined)
CCC(Cc1ccccc1)OC(=O)c1ccccc1C(=O)O (centres undefined)
NS(=O)(=O)c1ccc(N2N=C(c3ccccc3)CC2c2ccccc2)cc1 (centres undefined)
O=C(c1ccoc1)N1CCC2(CC1)Oc1ccc(F)cc1C(=O)C21CC(c2ccccc2)=NO1 (centres undefined)
NC1=NC[C@H](Cc2ccc(O)cc2)N1CCc1cc(C(F)(F)F)cc(C(F)(F)F)c1
COc1cc(OC)c2c(-c3ccccc3)cc(=O)oc2c1C(CCN1CCCC(C)C1)c1ccc(N(C)C)cc1 (centres undefined)
NS(=O)(=O)c1ccc(N2N=C(c3ccccc3)CC2c2ccc(Br)cc2)cc1 (centres undefined)
O=C(C1CCC(CNc2nc(=S)[nH]c3ccccc23)CC1)N1CCN(c2ccc(F)cc2)CC1 (centres undefined)
COc1ccc(C2CC(c3ccccc3)=NN2c2ccc(S(N)(=O)=O)cc2)cc1 (centres undefined)
Cc1ccc(CNC(=O)C2CCC(CNc3nc(=S)[nH]c4ccccc34)CC2)cc1 (centres undefined)
COc1ccc2nc(NC(=O)c3cccs3)sc2c1
Cc1cccc2sc(N(CCCN(C)C)C(=O)c3ccc(Cl)s3)nc12
O=C(CSc1nnc(Cc2cccs2)n1Cc1ccco1)Nc1ccc(Br)cc1
O=C(C[n+]1cc(-c2ccc(Cl)cc2)n2c1CCC2)N1c2ccccc2Sc2ccccc21
